Screens (PubChem)
Nrf2 ARE act – qHTS of Nrf2 Activators; AREc32 ARE-luciferase reporter (MCF7-derived line), luminescence, 24 h; Potency, µM (highest dose often 46.1 µM), without a hit: top-dose activation, actives largely listed as activators; 410,000 compounds, 0.31% hits; AID 624171, 2012; further: potency means the concentration at half of the fitted maximal effect; % of control where 0% means no effect; nearly all actives have a fitted effect of over 65% in size
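ARE activation measured as luciferase luminescence (Steady-Glo, 30 min RT) in AREc32_Fluc cells after 24 hr compound exposure at 37 deg C, 5% CO2; cells seeded overnight at 1000/well in OPTI-MEM, 5% FBS.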
IDH1 R132H inh – qHTS for Inhibitors of mutant isocitrate dehydrogenase 1 (IDH1): qHTS | IDH1-R132H enzyme, NADPH consumption, diaphorase/resazurin fluorescence | Potency, µM (titrated, usually from 76.6 µM), for the others: at the highest dose activity change, negative = inhibition, usual class: inhibitors | 390,000 compounds, 0.093% hits; further: potency means the concentration at half of the fitted maximal effect; on the % scale 0 is the no-effect control and ±100 the full control effect; nearly all actives have a fitted effect of over 65% in size
Target sequence (O75874 whole entry R132H, stated change not applied): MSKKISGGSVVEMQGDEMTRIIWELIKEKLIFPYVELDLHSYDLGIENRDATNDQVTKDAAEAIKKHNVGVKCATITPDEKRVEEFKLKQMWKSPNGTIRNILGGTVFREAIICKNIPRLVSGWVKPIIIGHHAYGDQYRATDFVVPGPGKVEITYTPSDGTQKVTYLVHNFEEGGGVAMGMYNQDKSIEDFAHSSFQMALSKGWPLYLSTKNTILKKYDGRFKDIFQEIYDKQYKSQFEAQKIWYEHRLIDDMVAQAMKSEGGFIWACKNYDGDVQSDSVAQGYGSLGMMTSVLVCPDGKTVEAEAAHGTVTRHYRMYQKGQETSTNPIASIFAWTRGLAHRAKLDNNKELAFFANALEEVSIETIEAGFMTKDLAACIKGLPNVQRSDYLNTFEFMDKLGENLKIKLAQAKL
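IDH1-R132H (0.5 ug/mL) preincubated 30 min with compound, then NADPH (0.016 mM) and alpha-KG (2 mM) added; 80 min at RT, pH 7.5. Remaining NADPH coupled via diaphorase/resazurin to fluorescence (540/590 nm); concentration-response curves normalized to no-enzyme control.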
LDHA block – qHTS assay for inhibitors of human lactate dehydrogenase | purified LDHA, NADH/diaphorase-resazurin fluorescence; stronger effect = lower value | 480,000 compounds, 0.15% hits | L-lactate dehydrogenase A chain (Homo sapiens), P00338 | activity change, % (values are at about 110 or 230 µM); in the data active means activity change below about -30%; inconclusive means mostly about -25% to -30%;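 further: plate controls were DMSO wells for no effect and wells without enzyme for full effect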
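LDH5 2 nM; NADH 0.06 mM, pyruvate 0.2 mM; 200 mM Tris pH 7.4, EDTA, Tween-20; 5 min RT. Detection: diaphorase 0.133 mg/mL + resazurin 37 µM, fluorescence ex540/em590 at 0 and 20 min; normalized to enzyme-free and DMSO wells.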
A549 tox – Nrf2 qHTS screen for inhibitors: counterscreen for cytotoxicity. A549 ARE-Fluc cells, CellTiter-Fluor viability, 18-24 h. AID 504648, 2011. Potency, µM (series often up to 46 µM), inactives show at the top dose activity change, negative = cytotoxicity, hits mostly inhibitors. 390,000 compounds, 0.16% hits; further: potency means the concentration at half of the fitted maximal effect; on the % scale 0 is the no-effect control and ±100 the full control effect
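A549 ARE_Fluc cells in 5% FBS OPTI-MEM were exposed to compounds in concentration-response for 18-24 h at 37 deg C. Viability was read by CellTiter-Fluor fluorescence (Ex 405/Em 525) after 30 min, before the luciferase read.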
Nrf2 block – Nrf2 qHTS screen for inhibitors | A549 ARE-Fluc reporter, luciferase luminescence, 18-24 h | Potency, µM (highest dose often 46 µM), for the others: top-dose activity change, negative = inhibition, usual class: inhibitors | 360,000 compounds, 2.1% hits | AID 504444, 2011; further: potency means the concentration at half of the fitted maximal effect; on the % scale 0 is the no-effect control and ±100 the full control effect; nearly all actives have a fitted effect of over 60% in size
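In this cell-based qHTS, ARE-driven firefly luciferase in A549 cells reports Nrf2 activity; the luminescent signal after BugLite lysis is the measured value, with a prior CellTiter-Fluor read for cell health.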
12-LOX inh – Primary qHTS assay for inhibitors of human arachidonate 12S-lipoxygenase (ALOX12): Round 2. purified 12hLO, xylenol orange hydroperoxide absorbance. Potency, µM (series often up to 108 µM), inactives show top-dose activity change, negative = inhibition, actives largely listed as inhibitors. 580,000 compounds, 1.1% hits. AID 1671190, 2021; further: potency means the concentration at half of the fitted maximal effect; on the % scale 0 is the no-effect control and ±100 the full control effect
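Hydroperoxide product was detected by ferrous iron/xylenol orange as the 573 to 405 nm absorbance ratio. Arachidonic acid at 40 uM (final) was turned over for 30 min at room temperature by 150 nM human 12hLO, pH 7.0 Hepes buffer, after 15 min compound preincubation.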
Starred values were filed as active, the others as inactive; ? = inconclusive; / = no result shown; [ ] = dose if it differs, or a comment. Compounds with a hit are over-represented: about 2.7% of the library has one in this group of screens. Unless noted, the call rests on the fitted dose curve; in most records, active means well fitted curve in the direction sought with a large enough effect; inconclusive means small, poorly fitted or top-dose-only effect, or another doubt; inactive means no such curve, though single readings can be large; an effect the other way counts as inactive or inconclusive.

SMILES	Nrf2 ARE act	IDH1 R132H inh	LDHA block	A549 tox	Nrf2 block	12-LOX inh
CC(C)(C)c1ccc(C(=O)N2CCN(CCNC(=O)C(=O)NCc3ccc(Cl)cc3)CC2)cc1	-0.4%	-5.2%	-2.9	?	20.6µM*	/
COc1ccc(CNC(=O)CSCc2nc(-c3ccc(OC)c(OC)c3)oc2C)cc1	/	/	1.2	/	/	4.7%
O=C(NNC(=S)Nc1cccc(Cl)c1)c1ccccc1OC(F)F	-0.6%	1.7%	0.5	-6.3%	20.6µM*	?
COc1ccc(C(=O)/C(=C/O)N=Nc2ccc(F)cc2)cc1	5.7%	4.6%	3.1	-10.1%	19.5%	11.2µM*
S=C(Nc1nc2c(s1)CCCC2)NC1CC1	7.3%	-1.0%	0.3	-0.1%	?	44.7µM*
O=C(CSc1ccccc1F)c1ccc2c(c1)OCCO2	/	/	4.7	/	/	26.7%
CCOc1ncccc1-c1nc(-c2cccs2)no1	10µM*	4.1%	4.9	14.3%	?	0.0%
CC(=O)NC1(C)CCN(Cc2cnc(-c3cccc(C(F)(F)F)c3)s2)CC1	/	/	/	/	/	28.2µM*
COCCCNC(=O)/C(C#N)=C/c1c(C)[nH]c2ccccc12	/	/	4.6	/	/	39.8µM*
CN(C)c1ccc(C=C2c3ccccc3-c3ccccc32)cc1	/	/	9.5	/	/	/
CS(=O)(=O)N1CCCc2cc(C(=O)Nc3ccc(-c4nnc5n4CCCCC5)cc3)ccc21	/	/	8.7	/	/	?
Cc1ccc2c(CN3CCN(S(=O)(=O)c4ccccc4C(F)(F)F)CC3)cc(=O)oc2c1C	2.0%	5.4%	-3.1	2.2%	5.17µM*	-1.4%
O=C(N=Nc1c(O)[nH]c2ccccc12)c1cc(-c2cccs2)[nH]n1	4.3%	33.3%	-39.5*	-4.9%	?	-9.9%
CC1(C)O[C@@H]2C[C@H]3[C@@H]4C[C@H](F)C5=CC(=O)C=C[C@]5(C)[C@@]4(F)[C@@H](O)C[C@]3(C)[C@]2(C(=O)CO)O1	-0.7%	9.7%	-1.9	-9.9%	?	-6.2%
S=C(NCCc1ccccc1)N/N=C/c1ccccc1Br	/	/	-5.5	/	/	35.5µM*
Oc1ccc(Cl)cc1C=Nc1cc(C(F)(F)F)ccc1Oc1ccccc1	/	/	3.2	/	/	-21.2%
O=C(NCc1ccccc1)Nc1cccn(Cc2ccccc2)c1=O	7.2%	2.8%	-2.7	-1.7%	?	0.6%
COc1ccc(-c2cccc(COc3cnc4c(ccn4CC(=O)O)c3)c2)c(C)c1	/	/	/	/	/	44.7µM*
CCOC(=O)C1=C(C)NC(=O)CC1C(=O)Nc1cc(Cl)cc(Cl)c1 (stereo not drawn)	/	/	-60.9*	/	/	15.8µM*
CCOC(=O)c1oc2cc(OCc3cccc(OC)c3)ccc2c(=O)c1-c1ccc(OC)cc1	/	/	-17.9	/	/	-4.5%
Cc1noc(C)c1-c1cc(NC2CCNCC2)ncn1	/	/	/	/	/	22.4µM*
CC(=O)c1c[nH]cc1C	/	/	0.0	/	/	17.2%
Cc1ccccc1-n1cnc2c(sc3nc(N4CCOCC4)c4c(c32)CCCC4)c1=O	0.1%	-5.2%	1.2	-17.2%	20.6µM*	?
Cc1cccc(C(=O)N2N=C(c3ccc(NS(C)(=O)=O)cc3)CC2c2cccs2)c1 (stereo not drawn)	2.9%	-11.1%	-10.7	-18.5%	23.1µM*	0.0%
COc1cccc(CN(C)C(=O)c2ccc(OCC(=O)Nc3cccc(C(F)(F)F)c3)c(OC)c2)c1	-0.8%	4.1%	0.9	?	4.61µM*	?
SMILES	Nrf2 ARE act	IDH1 R132H inh	LDHA block	A549 tox	Nrf2 block	12-LOX inh
C[C@@H]1CN([C@H](C)CO)C(=O)CCCn2cc(nn2)CO[C@H]1CN(C)S(=O)(=O)c1ccc2ccccc2c1	-1.3%	-3.6%	-34.2*	/	/	2.8%
Cc1c(C#N)c(N)nc2c3c(sc12)NC(=O)CC3c1c(F)cccc1Cl (stereo not drawn)	/	/	-4.6	/	/	12.6%
O=C(CC(=O)c1ccccc1)Nc1cc(C(F)(F)F)ccc1Cl	17.1%	0.1%	-10.9	-4.7%	-11.7%	-4.9%
COc1cc(-c2cc(=O)c3ccc(O)cc3o2)cc(OC)c1OC	/	/	/	/	/	0.5%
C=CCn1c(SCC(=O)c2ccccc2)nc2c1c(=O)n(C)c(=O)n2C	/	/	-10.6	/	/	?
CN(CCOC(=O)c1ccccc1F)C(C)(C)C	/	/	11.8	/	/	0.1%
O=c1c2ccccc2ncn1CCCSc1ccccc1	4.2%	19.0%	3.1	?	23.1µM*	-21.8%
Cc1ccc(C(=O)CCC(=O)CCC(=O)O)s1	/	/	4.4	/	/	25.8%
O=C(NCCC1=CCCCC1)c1ccc(Cl)c(S(=O)(=O)N2CCCCC2)c1	-0.3%	-10.3%	-0.2	2.8%	14.6µM*	?
Cc1ccc(NC(=O)COC(=O)c2ccccc2F)cc1S(=O)(=O)N1CCCCC1	-0.5%	-0.6%	-3.8	-0.5%	0.1%	-17.1%
CN(C)S(=O)(=O)c1ccc2nc(NC(=O)c3cccnc3)sc2c1	-0.4%	4.7%	-2.1	2.4%	?	-22.9%
C=C1[C@H]2CC[C@@H]3[C@H]2C(C)(C)CCC[C@]13C	/	/	/	/	/	-6.8%[176 µM]
Cc1cc(=O)n2c(n1)NC(Nc1ccc(F)cc1)=NC2c1cccs1 (stereo not drawn)	/	/	-37.4*	/	/	35.3%
O=C(COC(=O)c1cc2ccccc2[nH]1)NC1CCCCCCC1	/	/	2.5	/	/	?
COc1ccc(C)cc1NC(=O)C(c1ccccc1)N1CCN(CC(=O)N2CCOCC2)CC1 (stereo not drawn)	-0.2%	1.0%	-3.2	-9.0%	1.3%	1.0%
CN(C(=O)c1coc(=O)c2ccccc12)c1ccc(Br)cc1	-0.1%	7.6%	-1.7	3.9%	4.9%	-4.3%
CCOCCCNC(=S)N1CCN(c2nc(-c3ccccc3)cs2)CC1	0.2%	-10.1%	-11.5	-16.4%	16.4µM*	18.2%
COc1ccc(NC(=O)Cc2csc(COc3cccc(C)c3)n2)cc1OC	0.3%	11.0%	-0.4	2.1%	23.1µM*	-0.1%
O=C(Nc1nnc(SCc2ccc(F)cc2)s1)C1Cc2ccccc2CN1C(=O)c1ccco1 (stereo not drawn)	3.9%	-1.9%	-0.4	?	16.4µM*	0.0%
COc1ccc(CNc2nc(S(=O)(=O)c3ccccc3)c(Cl)s2)cc1OC	3.5%	-1.3%	1.4	-21.5%	14.6µM*	-25.9%
